What all share (format): functional
In assay [1] the test system is Plasmodium falciparum. Description: GSK_TCMDC: Inhibition of Plasmodium falciparum 3D7 in whole red blood cells, using parasite LDH activity as an index of growth. Test compounds present at 2uM.
Assay [2] has as its system Plasmodium falciparum. Description: GSK_TCMDC: Inhibition of Plasmodium falciparum Dd2 in whole red blood cells, using parasite LDH activity as an index of growth. Test compounds present at 2uM.
Another assay has as its system HepG2. Description: GSK_TCMDC: Percent inhibition of human HepG2 cell line. Test compounds present at 10uM.

Structures are written as SMILES. Where “and” joins values, the source holds several entries; their conditions need not be identical. Equal values may be shown once.

One may read the Inhibition as the change of the read-out against control, counted positive when it falls. Read a high Inhibition as a strong effect. Regarding `CN(C)CCc1c[nH]c2ccc(C(=O)Nc3ccc(-c4ccncc4)cc3)cc12.O=C(O)CCC(=O)O`, the Inhibition with Plasmodium falciparum [1] turned out to be 99%; in the assay on Plasmodium falciparum [2] it was 46%; with HepG2, 23%.
The corresponding values for `O=C(O)C(F)(F)F.O=C(c1cccs1)N(Cc1cccc(-c2ccc(CNC3CCCC3)cc2)c1)C1CCN(Cc2ccccc2)CC1` are 90%, 74% and 20%.
On to `CN(c1cc(NC(=O)c2ccc(F)cc2)ccn1)C1CCN(Cc2ccc(C#N)cc2)CC1.O=C(O)C(F)(F)F`, for which the Inhibition in the assay with Plasmodium falciparum [1] was 87%; in the assay on Plasmodium falciparum [2], 54%; in the assay on HepG2, 13%.
Turning to `COc1cc(/C=C/C(=O)NC2CCC(CN3CCC(c4c[nH]c5ccccc45)CC3)CC2)ccc1O` (stereo not given), the Inhibition in the assay on Plasmodium falciparum [1] is 98% and 99%; with Plasmodium falciparum [2] it was 45% and 44%; in the assay on HepG2, 11% and 19%.
As to `CC[C@H]1CN2CC[C@H]1C[C@H]2[C@H](O)c1ccnc2ccc(O)cc12.Cl`, the Inhibition with Plasmodium falciparum [1] stood at 99%; with Plasmodium falciparum [2] it was 2%; with HepG2, 11%.
As for `O=C(COc1ccc(Cl)cc1)N1CCC(CN2CCC(c3c[nH]c4ccccc34)CC2)CC1`, the Inhibition was 89% with Plasmodium falciparum [1], 13% with Plasmodium falciparum [2] and 48% with HepG2.
Consider `COC(=O)/C=C/C(=O)N[C@@H]1CC[C@@]2(O)[C@H]3Cc4ccc(O)c5c4[C@@]2(CCN3CC2CC2)[C@H]1O5.Cl`, for which the figures for the Inhibition in the assay on Plasmodium falciparum [1], in the assay with Plasmodium falciparum [2] and with HepG2 were 95%, 66% and 9%, respectively.
As for `COC(=O)c1ccc(CC(C)NCC(O)c2ccc3ccc4ccccc4c3c2)cc1.O=C(O)/C=C/C(=O)O` (stereo not given), the Inhibition with Plasmodium falciparum [1] came out at 100%; with Plasmodium falciparum [2], 97%; in the assay on HepG2, 21%.
The like results for `C[C@@H]1C[C@@H]([C@H](O)CC2CC(=O)NC(=O)C2)C(=O)[C@@H](C)C1` [CYCLOHEXIMIDE] were, in that order, 96%, 87% and 46%.
On to `CCCCCc1cc(O)c2c(c1)OC(C)(C)CC2C1=CCN(Cc2ccccc2)CC1` (stereo not given), for which the Inhibition is 99% in the assay with Plasmodium falciparum [1], 79% in the assay on Plasmodium falciparum [2] and 15% in the assay on HepG2.
With `CC[C@H]1CN2CC[C@@H]1C[C@H]2[C@H](O)c1cc(N2CCC(O)(c3ccc(Cl)cc3)CC2)nc2ccc(OC)cc12`, the results for the Inhibition with Plasmodium falciparum [1], in the assay on Plasmodium falciparum [2] and in the assay with HepG2 were 100%, 98% and 21%, respectively.
Take `Cc1[nH]c2ccccc2c1C1=CCN(CCCCC23CCCc4cccc(c42)NC3=O)CC1` (stereo not given): the Inhibition amounted to 95% in the assay with Plasmodium falciparum [1], 91% with Plasmodium falciparum [2] and 9% with HepG2.
The corresponding values for `Cc1nc(C)c(-c2ccc(Oc3ccc(OC(F)(F)F)cc3)cc2)c(OC(=O)N(CCNC(C)C)C(C)C)c1Br.Cl` are 98%, 97% and 35%.
The like results for `CC(Cc1ccc(OCCOc2ccccc2)cc1)NCC(O)c1cccc(C(F)(F)F)c1` (stereo not given) were, in that order, 91%, 76% and 16%.
Regarding `C/C=C1\CN2CC[C@H]1C[C@H]2[C@H](O)c1ccnc2ccc(OC)cc12`, the values for the Inhibition with Plasmodium falciparum [1], in the assay on Plasmodium falciparum [2] and in the assay on HepG2 were 100%, 45% and 0%, respectively.
As for `C=C[C@H]1CN2CC[C@H]1C[C@H]2[C@H](O)c1ccnc2ccccc12` [CINCHONIDINE], the Inhibition in the assay on Plasmodium falciparum [1] is given as 100%; with Plasmodium falciparum [2] it was 3%; with HepG2, 9%.
With `Cc1[nH]c2ccccc2c1C1CCN(CC2CCC(NC(=O)/C=C/c3ccc(Cl)c(Cl)c3)CC2)CC1` (stereo not given), the Inhibition amounted to 100% with Plasmodium falciparum [1], 93% in the assay with Plasmodium falciparum [2] and 15% with HepG2.
Take `CCC(C)CN1CCC(N(C)c2cc(NC(=O)c3cccc(C)c3)ccn2)CC1.O=C(O)C(F)(F)F` (stereo not given): the Inhibition stood at 93% with Plasmodium falciparum [1], 14% with Plasmodium falciparum [2] and 1% with HepG2.
`CN(C)c1cccc(NC(=O)N[C@H]2N=C(c3ccccc3)c3ccccc3N(CC(=O)N3CCCC3)C2=O)c1`: the results for the Inhibition with Plasmodium falciparum [1], in the assay with Plasmodium falciparum [2] and with HepG2 were 98%, 98% and 0%, respectively.
For the compound `CCOC(=O)CCCN1C(=O)CN=C(c2ccccc2)c2cc(Cl)ccc21`, the values for the Inhibition in the assay with Plasmodium falciparum [1], with Plasmodium falciparum [2] and in the assay on HepG2 were 97%, 47% and 54%, respectively.
The like results for `CCOC(C(=O)OCCN(C(C)C)C(C)C)(c1ccccc1)c1ccccc1` were, in that order, 97%, 4% and 4%.
The corresponding values for `Cc1ccc2c(C3=CCN(CCCCC4(C)C(=O)Nc5ccccc54)CC3)c(C)[nH]c2c1` (stereo not given) are 95%, 91% and 9%.
The like results for `Cc1ccc(C2(O)CC3CCC(C2)N3C)cc1` (stereo not given) were, in that order, 92%, 16% and 0%.
With `COCCNCc1ccc(-c2ccc(CN(C(=O)Nc3ccccc3)C3CCN(Cc4ccccc4)CC3)cc2)cc1.O=C(O)C(F)(F)F`, the Inhibition is 98% with Plasmodium falciparum [1], 39% in the assay with Plasmodium falciparum [2] and 16% with HepG2.
In the case of `CC(=O)C1(c2ccccc2)CCN(CCC2(c3ccc(Cl)c(Cl)c3)CN(C(=O)Nc3cccc(C(F)(F)F)c3)CCO2)CC1` (stereo not given), the Inhibition was 95% with Plasmodium falciparum [1], 66% with Plasmodium falciparum [2] and 24% with HepG2.
The corresponding values for `O=C(/C=C/c1ccc(Cl)c(Cl)c1)N1CCC(CN2CCC(c3c(Br)[nH]c4ccccc34)CC2)CC1` are 100%, 99% and 41%.
As for `CC[C@H]1CN2CC[C@H]1C[C@@H]2[C@@H](O)c1ccnc2ccccc12`, the Inhibition with Plasmodium falciparum [1] was found to be 98%; in the assay on Plasmodium falciparum [2] it was 20%; in the assay on HepG2, 10%.
The like results for `CC(=O)C1(c2ccccc2)CCN(CCC2(c3ccc(Cl)c(Cl)c3)CN(C(=O)C3CCCC3)CCO2)CC1` (stereo not given) were, in that order, 88%, 70% and 11%.
`O=C(O)/C=C\C(=O)O.OC1(c2ccc(Cl)c(C(F)(F)F)c2)CCN(CCOC2c3ccccc3CSc3ccc(Cl)cc32)CC1` (stereo not given): the Inhibition stood at 95% with Plasmodium falciparum [1], 58% in the assay on Plasmodium falciparum [2] and 3% with HepG2.
The like results for `CC[C@H]1CN2CC[C@H]1C[C@H]2[C@H](O)c1cc(-c2cccc(Cl)c2)nc2ccc(OC)cc12.Cl` were, in that order, 98%, 99% and 16%.
Turning to `CC1CN=C(Nc2ncc(Cl)cc2Cl)N1.Cl` (stereo not given), the Inhibition in the assay on Plasmodium falciparum [1] is 99%; in the assay on Plasmodium falciparum [2], 3%; with HepG2, 2%.
The like results for `CC(=O)Nc1ccc(CN2CCC(N(C)c3cc(NC(=O)c4cccc(F)c4)ccn3)CC2)cc1.O=C(O)C(F)(F)F` were, in that order, 85%, 0% and 4%.
Take `O=C(NC1CCC(CN2CCC(c3c[nH]c4ccccc34)CC2)CC1)c1cc(-c2ccccc2Cl)n(-c2cccc(Cl)c2)n1` (stereo not given): the figures for the Inhibition in the assay with Plasmodium falciparum [1], in the assay on Plasmodium falciparum [2] and with HepG2 were 95%, 24% and 58%, respectively.
Consider `O=C(/C=C/c1cccs1)NC1CCC(CN2CCC(c3c[nH]c4ccccc34)CC2)CC1` (stereo not given), for which the figures for the Inhibition with Plasmodium falciparum [1], in the assay with Plasmodium falciparum [2] and in the assay with HepG2 were 82%, 29% and 33%, respectively.
The corresponding values for `O=C(/C=C/c1ccc(Cl)c(Cl)c1)N(Cc1ccccc1)C1CCC(CN2CCC(c3c[nH]c4ccccc34)CC2)CC1` (stereo not given) are 100%, 59% and 37%.
`COc1ccc(CN2CCN(CCOC(c3ccccc3)c3ccc(Cl)cc3)CC2)c(O)c1` (stereo not given): the Inhibition in the assay with Plasmodium falciparum [1] was found to be 99%; with Plasmodium falciparum [2], 98%; in the assay on HepG2 it was 12%.
The like results for `COCCNCc1cccc(-c2cccc(CN(C(=O)Nc3ccccc3)C3CCN(Cc4ccccc4)CC3)c2)c1.O=C(O)C(F)(F)F` were, in that order, 100%, 65% and 28%.
The corresponding values for `COCCNCc1ccc(-c2ccc(CN(C(=O)NC3CCCCC3)C3CCN(Cc4ccccc4)CC3)cc2)cc1.O=C(O)C(F)(F)F` are 94%, 84% and 29%.
As for `O=C(NC1CCC(CN2CCC(c3c[nH]c4ccccc34)CC2)CC1)[C@H]1Cc2ccccc2CN1` (stereo not given in full), the values for the Inhibition with Plasmodium falciparum [1], with Plasmodium falciparum [2] and with HepG2 were 89%, 35% and 29%, respectively.
For the compound `COC(C(=O)OCCC1CCCN1C)(c1ccccc1)C1CCCCC1` (stereo not given), the Inhibition is given as 100% with Plasmodium falciparum [1], 5% with Plasmodium falciparum [2] and 3% in the assay with HepG2.
The corresponding values for `CCCCCc1cc(O)c2c(c1)OC(C)(C)c1ccncc1-2.Cl` are 99%, 57% and 0%.
As to `O=C(/C=C/c1ccc(C(F)(F)F)cc1)NC1CCC(CN2CCC(c3c[nH]c4ccccc34)CC2)CC1` (stereo not given), the Inhibition in the assay with Plasmodium falciparum [1] was 100% and 98%; in the assay on Plasmodium falciparum [2] it was 100% and 97%; in the assay with HepG2, 73% and 42%.
`CC[C@H]1CN2CC[C@@H]1C[C@H]2[C@H](O)c1cc(-c2cccnc2)nc2ccc(OC)cc12.Cl`: the results for the Inhibition with Plasmodium falciparum [1], in the assay on Plasmodium falciparum [2] and with HepG2 were 99%, 99% and 20%, respectively.
With `CC[C@H]1CN2CC[C@H]1C[C@H]2[C@H](O)c1cc(-c2ccc(C)cc2)nc2ccc(OC)cc12.Cl`, the values for the Inhibition in the assay with Plasmodium falciparum [1], with Plasmodium falciparum [2] and in the assay with HepG2 were 99%, 99% and 22%, respectively.
On to `COC(=O)c1ccc(CC(C)NCC(O)c2cccc(I)c2)cc1` (stereo not given), for which the Inhibition in the assay on Plasmodium falciparum [1] turned out to be 87%; in the assay with Plasmodium falciparum [2] it was 54%; with HepG2, 15%.
For `CC(Cc1ccc(OCCCCOc2ccccc2)cc1)NCCCc1nc2ccccc2[nH]1` (stereo not given), the Inhibition in the assay on Plasmodium falciparum [1] is recorded as 97%; with Plasmodium falciparum [2] it was 67%; with HepG2, 99%.
Regarding `CCCCCCC(C)(C)c1cc(O)c2c3c(c(=O)oc2c1)CCN(Cc1ccccc1)C3.Cl`, the values for the Inhibition with Plasmodium falciparum [1], in the assay with Plasmodium falciparum [2] and in the assay with HepG2 were 100%, 99% and 3%, respectively.
Take `CC(Cc1ccc(-c2nc3ccccc3[nH]2)cc1)NCC(O)c1cccc(C(F)(F)F)c1` (stereo not given): the Inhibition in the assay on Plasmodium falciparum [1] is 97%; in the assay with Plasmodium falciparum [2], 90%; in the assay with HepG2, 33%.
Turning to `Cc1cc(-c2ncc[nH]2)ccc1-c1ccc(C(=O)N2CCc3cc4c(cc32)C2(CCN(C)CC2)CO4)cc1.Cl`, the Inhibition in the assay on Plasmodium falciparum [1] was 100%; with Plasmodium falciparum [2] it was 98%; with HepG2 it was 32%.
As to `Cl.O=C(/C=C/c1ccc(Cl)c(Cl)c1)NC1C2CCC1CC(CN1CCC(c3c[nH]c4ccccc34)CC1)C2` (stereo not given), the Inhibition in the assay on Plasmodium falciparum [1] is 100%; in the assay on Plasmodium falciparum [2], 100%; in the assay with HepG2, 31%.
